Data: PubChem BioAssay (EPA / NIEHS)
Activity calls are given as the source filed them. The calls were made as follows: active = hit-call score of the fitted dose curve at least 0.9, where 1 is the maximum; inactive = score below 0.9.

test: ATG_M_32_CIS: Attagene CIS-FACTORIAL HepG2 Assay for M32 Transcription Factor (Internal Marker) (AID 2282949); conditions: HepG2 Attagene cis-factorial M32 reporter, mRNA; actives raise or lower the signal;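 also: background control marker of the multiplexed CIS panel rather than a real target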
Experimental: ATG_CIS is a cell-based, multiplexed-readout assay that uses HepG2, a human liver cell line, with measurements taken at 24 hours after chemical dosing in a 24-well plate.ATG_M_32_CIS is one of 52 assay component(s) measured or calculated from the ATG_CIS assay. It is designed to make measurements of mRNA induction, a form of inducible reporter, as detected with fluorescence intensity signals by Reverse transcription polymerase chain reaction (RT-PCR) and Capillary electrophoresis technology.Data from the assay component ATG_M_32_CIS was analyzed into 1 assay endpoint. This assay endpoint, ATG_M_32_CIS, was analyzed with bidirectional fitting relative to DMSO as the negative control and baseline of activity. Using a type of inducible reporter, measures of mRNA for gain or loss-of-signal activity can be used to understand the background control at the transcription factor-level as they relate to the gene . Furthermore, this assay endpoint can be referred to as a secondary readout, because this assay has produced multiple assay endpoints where this one serves a background control function. To generalize the intended target to other relatable targets, this assay endpoint is annotated to the background measurement intended target family, where the subfamily is internal marker.
Human liver HepG2 cells are transiently transfected with multiple reporter transcription units (MRTUs) in 6-well plates using FuGene 6 reagent (Roche; 3 ml FuGene/1 mg DNA). The MRTU constructs are regulated by a cis-regulating element (promoter). […] A major difference between the CIS and TRANS system is that in CIS activities of endogenous TFs are measured, whereas the TRANS assay evaluates changes in activities of exogenous, chimeric NR-Gal4 proteins. […] At the end of 24 hour incubation, total RNA was isolated using TriZol reagent (Invitrogen). The isolated RNA is then reverse-transcribed using oligo(dT) primer and Mo-MLV reverse transcriptase (Invitrogen) with DNAse I (Ambion) treatment for 30 min. The one-tenth of the produced cDNA was amplified by PCR using Taq DNA polymerase (Invitrogen) and two reporter sequence-specific primers. The PCR products were fluorescently labeled by primer extension with 6-arboxyfluorescein (6-FAM) 5'-labeled reporter sequence-specific primer (2 min at 95 C, 20 s at 68 C and 10 min at 72 C) and these products were digested with 5U of HpaI (New England Biolabs) for 2h at 37 C. The fragments were purified using Qiaquick PCR columns (Qiagen), analyzed on an ABI 3130xL genetic analyzer (Applied Biosystems) with peak positions identified by using a set of X-rhodamine (ROX)-labeled MapMarker1000 molecular weight standards (BioVentures). The raw capillary electrophoresis data was processed using Attagraph software (Attagene).

outcome, inactive:
Cc1ccc(-c2ccccc2)cc1
CC1=CC[C@@]23C[C@@H]1C(C)(C)[C@@H]2CC[C@H]3C
O=C1OC(=O)c2c(Br)c(Br)c(Br)c(Br)c21
O=C1c2ccccc2C(=O)c2c(O)ccc(O)c21
CCCCCCCCCCCCS(=O)(=O)Cl
CCCCCCC(O)CCCCCCCCCCC(=O)O (stereo not given)
CC(C)NCC(O)COc1ccc(CC(N)=O)cc1 (stereo not given)
CCN(CCC#N)c1ccc(N=Nc2ccc([N+](=O)[O-])cc2)cc1
CC(C)(C)c1ccc(C(=O)O)cc1
CCNCCO
c1ccc(CN(Cc2ccccc2)Cc2ccccc2)cc1
O=C(CS)OCCOC(=O)CS
O=P(O)(O)O
OCc1ccc(Cl)cc1Cl
CCCCSCCCC
Nc1ccccc1[N+](=O)[O-]
O=C(O)CCCCCCCCCCCC(=O)O
CC1CC(O)CC(C)(C)C1 (stereo not given)
COc1ccccc1[N+](=O)[O-]
C=Cc1ccc(C)cc1
COc1ccc(CCN2CCC(Nc3nc4ccccc4n3Cc3ccc(F)cc3)CC2)cc1
ClC(c1ccccc1)(c1ccccc1)c1ccccc1
Cc1cc(CCC(=O)OCCOCCOCCOC(=O)CCc2cc(C)c(O)c(C(C)(C)C)c2)cc(C(C)(C)C)c1O
CN(c1nccc(=O)[nH]1)C1CCN(c2nc3ccccc3n2Cc2ccc(F)cc2)CC1
CC(C)Nc1nc(N)nc(Cl)n1
Cc1ccc2c(c1)C(=O)OC2=O
CCCCCCCCCCCCCCCC(=O)OC/C=C(C)/C=C/C=C(C)/C=C/C1=C(C)CCCC1(C)C
[O-]n1ccccc1=S.[O-]n1ccccc1=S.[Zn+2]
CCc1cc(C(C)(C)C)c(O)c(C(C)(C)C)c1
CS(=O)(=O)c1ccc(C2=C(c3ccccc3)C(=O)OC2)cc1
CCCCCCCCSCCO
CN(C)C(=S)SC(=S)N(C)C
CC(C)OCCO
Nc1c(Cl)cc(Cl)cc1[N+](=O)[O-]
COc1cc(Cl)c(OC)cc1N
CCc1ccc(O)cc1
CCCCCCCCCCCC(=O)OCC(O)CO (stereo not given)
CCOc1ccc(NC(=O)CC(C)O)cc1 (stereo not given)
C[Si]1(C)O[Si](C)(C)O[Si](C)(C)O1
CC(C)CC(C)CC(O)CC(C)C (stereo not given)
